One assay deals with Tov-21-G. Briefly: Primary qHTS to identify gynecologic anti-cancer compounds using libraries of approved drugs and bioactive compounds (AID 1345084). Also: nearly all actives have a fitted effect of over 55% in size. Particulars: Gynecologic cancer cell panel viability, ATPlite luminescence, 48 h; series mostly up to 57.5 µM. The gist of the method: (§1)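 Luminescence from the ATPlite ATP-monitoring reagent indicates viable cell number; lower signal means cytotoxicity. Cells received compound 16 h after seeding and were exposed for 48 h across five concentrations.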
(qHTS replaces the single test concentration by a dilution series.)

The next assay relates to Tov112D. The assay is described as above. Particulars: Gynecologic cancer cell panel viability, ATPlite luminescence, 48 h; series mostly up to 57.5 µM. The gist of the method:
as §1
(In ATP-based viability assays light output follows the ATP content of the culture.)

Each structure is given as a SMILES string. Records with an inconclusive call do not appear. Where a call stands in place of a potency, no number is given. Calls of active or inactive are those of the source. Calls follow the shape of the dose curve; as a rule, active = well fitted cell-killing curve with a large enough effect; inconclusive = small, poorly fitted or top-dose-only effect, or effect the other way; inactive = flat fitted curve, though single readings scatter.
Potency is read from the fitted curve at half-maximal effect.

`Cc1ccc(S(=O)(=O)NCc2ccc(C(=O)NCCN(Cc3ccccc3)C(C)C)cc2)cc1`: the Potency entry in the assay with Tov-21-G and in the assay on Tov112D was “inactive” throughout.
Take `CC[C@H](C(=O)Nc1ccccc1N1CCCC1)c1ccccc1`: the Potency entry in the assay with Tov-21-G and with Tov112D was “inactive” each time.
Take `N#Cc1cnc2c(Cl)cc(NCc3cn(CCN4CCCCCC4)nn3)cc2c1Nc1ccc(F)c(Cl)c1`: the Potency entry in the assay with Tov-21-G and in the assay with Tov112D was “inactive” in each case.
Turning to `Cc1nc2cc(C(=O)NCc3ccccn3)nn2c(C)c1Cc1cccc(Cl)c1`, the Potency result with Tov-21-G and in the assay with Tov112D was “inactive” throughout.
In the case of `NC(N)=NC(=O)c1cnn(-c2cccc3ncccc23)c1C1CC1`, the Potency entry in the assay on Tov-21-G and in the assay on Tov112D was “inactive” throughout.
Regarding `COc1ccc2nc3n[nH]c(C)c3c(NCCOCCO)c2c1`, the Potency entry in the assay with Tov-21-G and in the assay on Tov112D was “inactive” in each case.
For the compound `CN(C)CCC(CSc1ccccc1)Nc1ccc(S(=O)(=O)NC(=O)c2ccc(N3CCN(Cc4ccccc4-c4ccc(Cl)cc4)CC3)cc2)cc1[N+](=O)[O-]` (stereo not given), the Potency result in the assay with Tov-21-G and with Tov112D was “inactive” each time.
Consider `COc1ccc2c(c1)C(C(=O)N(Cc1ccc(N(C)C)cc1)c1ccc(C(C)C)cc1)CCC2` (stereo not given), for which the Potency result in the assay with Tov-21-G and in the assay on Tov112D was “inactive” throughout.
With `CC1(C(=O)Nc2ccc(F)nc2)CCCN1c1nc(Nc2cc(C3CC3)[nH]n2)c2cccn2n1` (stereo not given), in the assay on Tov-21-G, the Potency was 14.1 µM (active). Moreover, the Potency result in the assay with Tov112D is “inactive”.
For `CCc1cnc(N2CCC(c3nc(COc4ccc(-n5cnnn5)cc4)cs3)CC2)nc1` the same measures were “inactive” and “inactive”.
The like results for `CC(=O)NCc1cccc(OC[C@@H](O)CNCCc2ccc(NS(=O)(=O)c3ccccc3)cc2)c1` were, in that order, “inactive” and “inactive”.
In the case of `CC(=O)NC(C(=O)O[C@H]1CCC(C)(C)[C@@H]2CC=C3C(=O)OCC3(O)[C@@]12C)C(C)C` (stereo not given in full), the Potency entry in the assay on Tov-21-G and in the assay on Tov112D was “inactive” in each case.
For the compound `C=CC(=O)N1CCCN(c2cc(NCCC(=O)O)nc(-c3ccccn3)n2)CC1`, the Potency entry with Tov-21-G and in the assay on Tov112D was “inactive” each time.
`FC(F)(F)c1ccc(/C=C/c2nc(COc3ccc(CCCCn4ccnn4)cc3)co2)cc1`: the Potency result in the assay with Tov-21-G and with Tov112D was “inactive” throughout.
For the compound `CC1=CC2/C=C(\C)CCC(O)C(=O)C(O)CC(=O)C23C(=O)NC(CC(C)C)C3C1C` (stereo not given), the Potency result in the assay with Tov-21-G and with Tov112D was “inactive” each time.
With `CCN1CCN(Cc2ccc(C(=O)Nc3ccc(C)c(Oc4ccc5c(c4)CC(=O)N5)c3)cc2C(F)(F)F)CC1`, the Potency entry with Tov-21-G and in the assay on Tov112D was “inactive” throughout.
For the compound `C=C1C(=O)OC2/C=C(\C)CC/C=C(\C)CC(OC(C)=O)C12` (stereo not given), the Potency entry in the assay with Tov-21-G and with Tov112D was “inactive” throughout.
For `CC(C)(F)CC(NC(c1ccc(-c2ccc(S(C)(=O)=O)cc2)cc1)C(F)(F)F)C(=O)NC1(C#N)CC1` (stereo not given), the Potency result in the assay on Tov-21-G and in the assay with Tov112D was “inactive” throughout.
In the case of `CC1OC(=O)C[C@@H]2C(C(=O)O)=CO[C@@H](O[C@H]3O[C@H](CO)[C@@H](O)[C@H](O)[C@H]3O)[C@H]12` (stereo not given in full), the Potency entry with Tov-21-G and in the assay on Tov112D was “inactive” throughout.
For `COc1ccc(NC(=O)c2ccc(-c3ccc(C(=N)N)cc3C)cc2)cc1N1CCN(C)CC1`, the Potency entry in the assay on Tov-21-G and in the assay with Tov112D was “inactive” throughout.
For the compound `CC(C)(C)Oc1ccc(OCC2Cc3ccccc3CN2C(=O)c2cccc3ccccc23)cc1` (stereo not given), the Potency result in the assay on Tov-21-G and in the assay with Tov112D was “inactive” each time.
In the case of `N#CC(CCCN1CCN(/N=C/c2cccnc2)CC1)(c1ccccc1)c1ccccc1`, the Potency result in the assay on Tov-21-G and with Tov112D was “inactive” in each case.
As for `C/C(=C/CO)CCC1C(C)CCC2C(C)(C)CCCC12C` (stereo not given), the Potency result in the assay on Tov-21-G and in the assay on Tov112D was “inactive” in each case.
As for `CO[C@@H]1CC(OC2CCC3(C)C(CCC45CCC(C6=CC(=O)OC6)C(C)(CCC43)C5=O)C2)O[C@H](C)[C@@H]1O[C@@H]1O[C@H](CO[C@@H]2O[C@H](CO)[C@@H](O)[C@H](O)[C@H]2O)[C@@H](O)[C@H](O)[C@H]1O` (stereo not given in full), the Potency is 3.16 µM (active) in the assay with Tov-21-G and 2.82 µM (active) in the assay with Tov112D.
For `CCn1c(=O)n([C@H]2CCCN(c3nccc(-c4cc5ccccc5o4)n3)C2)c2ccccc21`, the Potency entry in the assay on Tov-21-G and with Tov112D was “inactive” throughout.
For `Cc1cc(F)ccc1[C@H]1C[C@@H](N2CCN3C(=O)CC[C@H]3C2)CCN1C(=O)N(C)[C@H](C)c1cc(C(F)(F)F)cc(C(F)(F)F)c1`, the Potency result with Tov-21-G and with Tov112D was “inactive” throughout.
For the compound `Cc1ccc(NC(=O)N2CCN(c3nc(N)nc4sc(-c5cccnc5)nc34)CC2)cc1`, the Potency result in the assay on Tov-21-G and with Tov112D was “inactive” throughout.
For `CC(=O)OC(C)(C)/C=C/C(=O)[C@](C)(O)[C@H]1C(O)C[C@@]2(C)[C@@H]3CC=C4[C@@H](C=C(O[C@@H]5O[C@H](CO)[C@@H](O)[C@H](O)[C@H]5O)C(=O)C4(C)C)[C@]3(C)C(=O)C[C@]12C` (stereo not given in full), the Potency entry in the assay with Tov-21-G and in the assay on Tov112D was “inactive” in each case.
As to `Cc1cc(C(=O)Nc2cc(Nc3ccc4c(/C=C/c5ccccn5)n[nH]c4c3)ccc2F)n(C)n1`, the Potency entry in the assay on Tov-21-G and in the assay with Tov112D was “inactive” throughout.
On to `CN(C)CCN(Cc1ccccc1)C(=O)c1cc(-c2ccc(F)cc2)n2nc(C(C)(C)C)cc2n1`, for which the Potency entry in the assay with Tov-21-G and with Tov112D was “inactive” each time.
Consider `CCCc1cc(C)[nH]c(=O)c1CNC(=O)c1cc(-c2ccc(N3CCN(C(C)C)CC3)nc2)cc2c1cnn2C(C)C`, for which the Potency entry in the assay with Tov-21-G and in the assay on Tov112D was “inactive” each time.
In the case of `CC(C)c1cc2c(N3CCN(C4=NCC(C)(C)S4)CC3)ncnc2s1`, the Potency result in the assay with Tov-21-G and with Tov112D was “inactive” throughout.
As for `CC(C)(O)C1Cc2c(ccc(C(=O)CCc3ccccc3)c2O)O1` (stereo not given), the Potency with Tov-21-G was 12.6 µM (active); in the assay with Tov112D it was 10 µM (active).
The like results for `COc1cc(/C=N\NC(=O)c2ccc3c(c2)OCO3)ccc1OCc1ccccc1` were, in that order, “inactive” and “inactive”.
The like results for `CCCCCCCCC(=O)N[C@H](CN1CCCC1)[C@H](O)c1ccc2c(c1)OCCO2` were, in that order, “inactive” and “inactive”.

Values taken from PubChem BioAssay (NCATS).
